The campaign covered roughly 2,400 compounds. About 580 (24%) were called active. These entries were drawn from the full list. Values without a mark were called inactive.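 Rule for the calls: active = activity change at or above the mean plus 3 SD of buffer wells without dofetilide, per plate; inactive = the rest.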
The compounds below were run against Potassium voltage-gated channel subfamily KQT member 2 (Rattus norvegicus) (UniProt O88943) (assay: rat KCNQ2 channel activation by compounds alone, confirmation, counter-screen for hERG block protector project, cell-based, CHO, FluxOR thallium flux (AID 1942;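 note: normalized value minus buffer-control mean plus three SD of buffer wells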)). Settings: CHO-KCNQ2 cells, FluxOR thallium flux fluorescence; at 10 µM; active compounds read high.
Potassium voltage-gated channel subfamily KQT member 2 (Rattus norvegicus), sequence (O88943 whole entry, looked up): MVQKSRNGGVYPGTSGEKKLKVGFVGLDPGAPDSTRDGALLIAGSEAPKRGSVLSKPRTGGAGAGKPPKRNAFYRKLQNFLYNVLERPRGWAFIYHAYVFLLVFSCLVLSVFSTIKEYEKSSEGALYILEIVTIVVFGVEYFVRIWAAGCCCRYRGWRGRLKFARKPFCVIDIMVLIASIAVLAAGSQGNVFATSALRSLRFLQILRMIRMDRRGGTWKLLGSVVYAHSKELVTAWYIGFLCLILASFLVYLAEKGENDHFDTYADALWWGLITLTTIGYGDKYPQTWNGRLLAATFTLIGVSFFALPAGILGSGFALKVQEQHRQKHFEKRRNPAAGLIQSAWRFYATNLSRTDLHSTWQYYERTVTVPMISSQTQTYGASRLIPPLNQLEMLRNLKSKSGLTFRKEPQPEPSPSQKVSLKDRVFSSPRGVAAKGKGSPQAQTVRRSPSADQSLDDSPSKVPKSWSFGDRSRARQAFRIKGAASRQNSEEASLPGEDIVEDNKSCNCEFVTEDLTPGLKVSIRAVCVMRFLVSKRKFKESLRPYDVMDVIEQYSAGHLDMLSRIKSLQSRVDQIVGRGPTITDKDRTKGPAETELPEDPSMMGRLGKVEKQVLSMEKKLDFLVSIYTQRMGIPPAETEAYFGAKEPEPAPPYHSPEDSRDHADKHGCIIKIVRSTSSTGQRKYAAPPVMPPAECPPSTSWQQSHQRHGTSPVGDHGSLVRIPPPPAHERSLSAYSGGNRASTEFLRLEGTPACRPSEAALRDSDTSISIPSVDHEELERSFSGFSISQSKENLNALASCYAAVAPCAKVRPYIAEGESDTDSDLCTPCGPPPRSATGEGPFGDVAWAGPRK
`CCN1CCN(CCNC(=O)CCCn2nc(C)c3c(C)n(-c4ccc(C)cc4)nc3c2=O)CC1` showed an activity change, less the hit threshold of -21%.
`COC(=O)c1ccc(NC(=O)COC(=O)C2CC(=O)N(Cc3ccccc3)C2)cc1` (configuration not stated) gave an activity change, less the hit threshold of -26.7%.
With `CC(C)(C)NS(=O)(=O)c1ccc(NC(=O)c2cc(-c3ccccc3)nc3ccccc23)cc1` the activity change, less the hit threshold was -22%.
For `O=c1c2cc(Br)ccc2nc(-c2cccc(C(F)(F)F)c2)n1O`, the activity change, less the hit threshold was 126% (active).
Compound `Cc1ccc(-n2ncc3c2CCCC3NC(=O)c2csnn2)cc1C` (configuration not stated) has an activity change, less the hit threshold of -24.7%.
Work on `Nn1c(SCC(=O)Nc2ccc(OC(F)F)cc2)nnc1-c1ccco1` yielded an activity change, less the hit threshold of -14.7%.
With `C/C(=C\C(=O)c1ccncc1)Nc1ccccc1O` the activity change, less the hit threshold was -11.7%.
For `O=C(NCc1cccs1)C1CCC(CNS(=O)(=O)c2cccs2)CC1` (configuration not stated), the activity change, less the hit threshold was -28.1%.
In the case of `CCOc1ccc(NC(=O)c2ccc3c(c2)CCN3S(C)(=O)=O)cc1`, the activity change, less the hit threshold is reported as -27.8%.
For `O=C(NC(=S)N1CCCC(C(F)(F)F)C1)c1ccc(F)cc1` (configuration not stated), the activity change, less the hit threshold was 24.6% (active).
In the case of `CCN(c1ccccc1)S(=O)(=O)c1ccc(NC(=S)NC(=O)c2ccc(Br)o2)cc1`, the activity change, less the hit threshold is reported as 0.3% (active).
For `O=C(Nc1ncc(Cc2ccc(C(F)(F)F)cc2)s1)c1ccc(-c2cccc([N+](=O)[O-])c2)o1`, the activity change, less the hit threshold was -12.3%.
In the case of `CCOC(=O)C(=CNc1ccc(N2CCOCC2)cc1)C(=O)OCC`, the activity change, less the hit threshold is reported as 0.3% (active).
In the case of `CC(C)(C)c1cc(C(=O)NNC(=O)c2ccc(Cl)cc2)no1`, the activity change, less the hit threshold is reported as 24% (active).
Compound `Cc1cc(=O)[nH]c(=S)n1-c1ccccc1` has an activity change, less the hit threshold of -31%.
`CC1Oc2ccccc2N(CC(=O)N2CCCCCC2)C1=O` (configuration not stated) showed an activity change, less the hit threshold of -17.7%.
`Cc1cc(OCC(=O)Nc2cc(S(=O)(=O)N3CCOCC3)ccc2N2CCCC2)ccc1C(C)C` gave an activity change, less the hit threshold of -14.1%.
With `O=C(NC(=S)N1CCN(c2c(Cl)cccc2[N+](=O)[O-])CC1)c1cccs1` the activity change, less the hit threshold was 7.2% (active).
Compound `O=C(COc1ccc(Cl)cc1)N1CCN(Cc2ccc3c(c2)OCO3)CC1` has an activity change, less the hit threshold of -4.9%.
In the case of `CC(C)(C)c1cc(CCC(=O)NCc2ccncc2)cc(C(C)(C)C)c1O`, the activity change, less the hit threshold is reported as -15.7%.
`O=C(N=Nc1c(O)[nH]c2ccc([N+](=O)[O-])cc12)c1cc(-c2ccccc2Cl)nc2ccccc12` showed an activity change, less the hit threshold of -10.8%.
With `O=C(Nc1ccsc1C(=O)O)c1ccccc1Cl` the activity change, less the hit threshold was -14.7%.
Compound `CC(=O)c1ccc(S(=O)(=O)NCc2ccc(C(=O)N(C)CC(=O)Nc3cccc(F)c3)cc2)cc1` has an activity change, less the hit threshold of -9.1%.
In the case of `COc1ccccc1C(=O)NNC(=O)C(=O)NC(C)(C)C`, the activity change, less the hit threshold is reported as 16.8% (active).
Compound `COc1ccc(N2CCN(C(=S)NC(=O)c3cccs3)CC2)c([N+](=O)[O-])c1` has an activity change, less the hit threshold of -6.4%.
`Cc1cc(OCCN2CCCCCC2)ccc1[N+](=O)[O-]` gave an activity change, less the hit threshold of -19.9%.
`Oc1ccc2[nH]cnc2c1CN1CCCCC1` was tested, and the activity change, less the hit threshold was -16.5%.
`CCOC(=O)c1c(NS(C)(=O)=O)sc2c1CCC(C)C2` (configuration not stated) was tested, and the activity change, less the hit threshold was 26.3% (active).
Work on `O=C(N/N=C/c1cccs1)C(=O)Nc1cccc(Cl)c1` yielded an activity change, less the hit threshold of -12.5%.
In the case of `O=c1c2ccccc2nc(-c2ccc(Cl)c(Cl)c2)n1O`, the activity change, less the hit threshold is reported as 68.4% (active).
`O=c1oc2ccccc2c(NC2CCCCC2)c1NS(=O)(=O)c1ccc(Cl)cc1` showed an activity change, less the hit threshold of -14.5%.
For `COc1ccc(Cl)cc1N(C)C(=O)CCNC(=O)Cn1cnc2ccccc2c1=O`, the activity change, less the hit threshold was -14.6%.
In the case of `CN1CCN(S(=O)(=O)c2cccc(S(=O)(=O)c3ccc(Cl)cc3)c2)CC1`, the activity change, less the hit threshold is reported as -17.8%.
For `CN(C(=S)NC(=O)c1ccc(Cl)cc1)C1CCCCC1`, the activity change, less the hit threshold was 4.8% (active).
`CC(C)Oc1c(Cl)cc(CNC(C)(C)CO)cc1Cl` was tested, and the activity change, less the hit threshold was -18.3%.
For `CCO/C=C1\N=C(c2ccc(F)cc2)OC1=O`, the activity change, less the hit threshold was -13.2%.
`CSc1ccccc1C(=O)NCc1ccc(C)cc1` was tested, and the activity change, less the hit threshold was -15.6%.
With `Cc1cc(C)n2nc(SCC(=O)NC3CCCCC3C)nc2n1` (configuration not stated) the activity change, less the hit threshold was -30.3%.
In the case of `CNC(=S)Nc1sc2c(c1C(=O)OC)CCC2`, the activity change, less the hit threshold is reported as 8.9% (active).
`Cc1cc(=S)[nH]c2c(C)cccc12` was tested, and the activity change, less the hit threshold was -3.9%.
`N=C1SCC(=O)N1c1ncc(Cc2ccccc2Cl)s1` gave an activity change, less the hit threshold of -20.8%.
With `CCc1cccc(C)c1NC(=O)C1=C(C(=O)O)CCCC1` the activity change, less the hit threshold was -15.9%.
`COc1cccc(CN(C)CC2CCCN(CCc3ccc(Cl)cc3)C2)c1OC` (configuration not stated) gave an activity change, less the hit threshold of -26.8%.
With `Cc1cccc(C(=O)NC(=S)N2CCc3ccccc3C2)c1` the activity change, less the hit threshold was 20.8% (active).
With `Cc1ccc(C(=O)NC(C)c2ccc(C)c(C)c2)s1` (configuration not stated) the activity change, less the hit threshold was 24.3% (active).
`CCOC(=O)C(=CNc1cccc(C)n1)C(=O)OCC` showed an activity change, less the hit threshold of -11.8%.
`CCn1c(SC(C)C(=O)O)nc2sc3c(c2c1=O)CCC3` (configuration not stated) was tested, and the activity change, less the hit threshold was 25.4% (active).
`Cc1ccc(C)c2sc(NC(=O)c3nc4ccccc4s3)nc12` was tested, and the activity change, less the hit threshold was -7.3%.
`CCCCC(=O)Nc1cccc(C(=O)Nc2ccccc2C(=O)O)c1` was tested, and the activity change, less the hit threshold was -4%.
`CC1=CN2C(=N)/C(=C/c3ccc(Sc4ccc(Cl)cc4)o3)C(=O)N=C2S1` was tested, and the activity change, less the hit threshold was -17.8%.
With `C=CCn1c(=S)[nH]c2sc3c(c2c1=O)CCC3` the activity change, less the hit threshold was 34.8% (active).
With `CC12CCC(C/C1=N\N=C1\NC(=O)/C(=C\c3ccc(Cl)cc3)S1)C2(C)C` (configuration not stated) the activity change, less the hit threshold was 4.4% (active).
Compound `CCC(=O)Nc1ccc(C(=O)NNC(=O)c2cc([N+](=O)[O-])cc([N+](=O)[O-])c2)cc1` has an activity change, less the hit threshold of -17.8%.
`Nc1nc2c(s1)CCc1c-2cnn1-c1ccccc1` was tested, and the activity change, less the hit threshold was -29.6%.
Compound `C/C(=N\NC(=O)c1ccc(NS(=O)(=O)c2cccs2)cc1)c1ccc2c(c1)OCO2` has an activity change, less the hit threshold of -25.3%.
`O=C(NC(=S)Nc1ccc(N2CCOCC2)c(Cl)c1)c1sc2ccccc2c1Cl` was tested, and the activity change, less the hit threshold was -10.6%.
`COCCCn1c(=S)[nH]c2sc3c(c2c1=O)CCCC3` was tested, and the activity change, less the hit threshold was 40.5% (active).
`O=C(CCCOc1ccc(Cl)cc1Cl)Nc1ccccc1C(=O)O` showed an activity change, less the hit threshold of -39.2%.
`Cc1ccc2cc(CN(CCCN(C)C)C(=S)NCc3ccccc3)c(=O)[nH]c2c1C` gave an activity change, less the hit threshold of -23.9%.
`COc1ccc(C(=O)NCC(=O)OCn2nnc3ccccc3c2=O)cc1OC` was tested, and the activity change, less the hit threshold was -17.7%.
`C=CCN(c1ccc(C(=O)NC(C)C)cc1)S(C)(=O)=O` was tested, and the activity change, less the hit threshold was -16.8%.
In the case of `COC(=O)CNC(=S)NC(=O)c1ccc(C(C)(C)C)cc1`, the activity change, less the hit threshold is reported as -13%.

From PubChem BioAssay AID1942 (Johns Hopkins Ion Channel Center, 2009)
